Experimental data: PubChem BioAssay AID588590 (National Center for Advancing Translational Sciences (NCATS), 2011)
Among all 390,000 compounds or so, about 4,000 (1%) were called active. Entries that show only a call come without a potency. Inconclusive results (about 7%) are left out. The call rests on the fitted dose curve; in most records, active means well fitted inhibition curve with a large enough effect; inconclusive means small, poorly fitted or top-dose-only effect, or another doubt; inactive means no such curve, though single readings can be large or run the other way. The full list was thinned out, with actives kept by preference.

Target: DNA polymerase iota (Homo sapiens) (UniProt Q9UNA4)
Sequence (Q9UNA4 whole entry, looked up): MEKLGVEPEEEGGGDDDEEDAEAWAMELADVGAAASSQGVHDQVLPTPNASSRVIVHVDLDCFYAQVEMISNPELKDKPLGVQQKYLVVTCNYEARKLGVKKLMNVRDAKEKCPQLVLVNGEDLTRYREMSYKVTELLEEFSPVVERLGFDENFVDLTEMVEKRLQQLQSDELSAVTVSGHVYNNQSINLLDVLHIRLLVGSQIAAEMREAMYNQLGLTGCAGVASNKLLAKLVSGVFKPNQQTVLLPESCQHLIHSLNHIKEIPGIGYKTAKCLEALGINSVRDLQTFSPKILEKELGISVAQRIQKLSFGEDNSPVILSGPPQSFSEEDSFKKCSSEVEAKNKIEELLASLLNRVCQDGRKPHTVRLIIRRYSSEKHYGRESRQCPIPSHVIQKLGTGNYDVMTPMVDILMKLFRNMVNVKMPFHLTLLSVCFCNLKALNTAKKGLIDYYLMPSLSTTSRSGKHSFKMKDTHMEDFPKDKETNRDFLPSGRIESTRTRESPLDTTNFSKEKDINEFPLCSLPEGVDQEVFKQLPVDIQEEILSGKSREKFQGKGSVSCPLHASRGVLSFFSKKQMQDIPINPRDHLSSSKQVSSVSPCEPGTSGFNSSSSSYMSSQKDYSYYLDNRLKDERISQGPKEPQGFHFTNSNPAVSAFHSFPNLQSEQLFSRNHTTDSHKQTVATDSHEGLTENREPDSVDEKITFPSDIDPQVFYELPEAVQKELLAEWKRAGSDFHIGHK
Assay: qHTS for Inhibitors of Polymerase Iota
Settings: Pol iota fluorescent replication assay, 10 min; series mostly up to 115 µM
Outline: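 Fluorescent replication assay read twice, at 0 min and 10 min after adding 50 nM (final) substrate. Enzyme (10 nM) and compounds were first incubated 15 min at room temperature; enzyme-free buffer wells were negative controls.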
Potency means the concentration at half of the fitted maximal effect.

| SMILES | Potency |
| --- | --- |
| COc1cc(Cl)c(C)cc1NC(=O)CCc1nc2cccnc2n1Cc1cccs1 | inactive |
| CC(=O)N(C1=C(Cl)C(=O)c2ccccc2C1=O)c1ccc(C(=O)O)cc1 | 3.16 µM (active) |
| Cn1c(N)c(C(=O)COC(=O)c2ccccc2NCc2ccco2)c(=O)n(C)c1=O | inactive |
| O=c1/c(=C/c2ccc(CNS(=O)(=O)c3ccccc3)o2)sc2n1CCN=2 | 35.5 µM (active) |
| Cc1cc(/C=N/Nc2ccc([N+](=O)[O-])cn2)c(C)n1-c1cccc(C(=O)O)c1 | 28.2 µM (active) |
| Cn1c(=O)sc2cc(NS(=O)(=O)c3ccc(C(C)(C)C)cc3)ccc21 | inactive |
| CN1CCN(C(CNC(=O)c2ccccc2F)c2ccc3c(c2)OCO3)CC1 (stereo not given) | inactive |
| COc1cccc(C(=O)NC2=NC(c3ccc(N(C)C)cc3)CC(=O)N2)c1 (stereo not given) | inactive |
| CC(C)CNC(=O)COC(=O)/C=C/c1ccco1 | inactive |
| Cc1ccc(Cc2c(C)nc3nc(SCC(=O)NCCN4CCOCC4)nn3c2C)cc1 | inactive |
| Cc1ccc(-c2nn3c(=O)cc(CN4CCN(S(=O)(=O)c5ccc(Cl)cc5)CC4)nc3s2)cc1 | inactive |
| Cc1ccc(-c2onc(C)c2C)cc1S(=O)(=O)Nc1ccccn1 | inactive |
| CCOC(=O)c1ccc(NC(=O)c2csc3c2CCCCC3)cc1 | inactive |
| CCC(Sc1nnc(-c2ccc(OC)cc2)c(-c2ccc(OC)cc2)n1)C(=O)NC1CCCCC1 (stereo not given) | inactive |
| CC(C)NC(=O)C1CCC(Cn2c(=O)c3sccc3n(Cc3ccc(F)cc3)c2=O)CC1 (stereo not given) | inactive |
| OCCNc1ncnc2oc(-c3ccco3)c(-c3ccco3)c12 | 12.6 µM (active) |
| Cc1c(Cl)cccc1NC(=O)C1CCCN(C(=O)c2cnn(-c3ccccc3)c2-n2cccc2)C1 (stereo not given) | inactive |
| CC1(C)CCc2cc(S(=O)(=O)N3CCN(c4nc(-c5cccs5)nc5ccccc45)CC3)ccc2O1 | inactive |
| COc1cc(/C=C/C(=O)OCC(=O)NC2CC2)cc(OC)c1OC | inactive |
| O=C(Nc1ccc(OC(F)(F)F)cc1)C1CCCN(S(=O)(=O)c2ccc(Br)s2)C1 (stereo not given) | inactive |

| SMILES | Potency |
| --- | --- |
| Cc1ccc(CCNC(=O)c2ccc(CNS(=O)(=O)c3ccc(C)cc3)cc2)cc1 | inactive |
| CCCCc1nn2c(=O)cc(COC(=O)c3ccccc3NC(=O)C(C)(C)C)nc2s1 | inactive |
| O=C(Nc1ccccc1Cl)/C(Cl)=C(\Cl)S(=O)c1ccccc1 (stereo not given) | 12.6 µM (active) |
| CCOC(=O)C1CCC(CN(Cc2ccc(OC)cc2)S(=O)(=O)c2ccc(F)c(C(=O)Nc3cc(C)ccc3C)c2)CC1 (stereo not given) | inactive |
| O=[N+]([O-])c1ccc(C=Nc2ccc(Cl)cc2Cl)s1 | 39.8 µM (active) |
| O=C(Cn1cnc2ccccc2c1=O)NNC(=O)c1ccccc1F | inactive |
| COC(=O)c1ccc(NC(=O)CCc2c(C)nn(-c3ccc(N4CCCC4)nn3)c2C)cc1 | inactive |
| O=C(COc1ccc(-n2cnnn2)cc1)Nc1ccccc1Cl | 79.4 µM (active) |
| O=C(CSc1nc(=O)n(Cc2cccnc2)c2c1CCC2)Nc1ccc(F)cc1F | inactive |
| O=C(NCCc1ccccn1)c1cc(-c2ccc(Cl)cc2)nc2ccccc12 | inactive |
| CCc1ccc(N2CC(C(=O)N3CCCCCC3)CC2=O)cc1 (stereo not given) | inactive |
| CCOc1n[nH]c(-c2ccccc2)n1 | inactive |
| Cc1ccccc1-n1c(=O)c2ccccc2n(Cc2ccc(F)cc2)c1=O | inactive |
| CCOC(=O)N1CCC(N2Cc3cccc(C(=O)Nc4ccc(S(=O)(=O)N(CC)CC)cc4)c3C2=O)CC1 | 79.4 µM (active) |
| CCOC(=O)c1c(C)[nH]c(C)c1S(=O)(=O)N1CCC(C(=O)Nc2ccc(C)c(Cl)c2)CC1 | inactive |
| Cc1ccc(C)c(N2CCN(C(=O)Cn3nc(C)c4sc5ccccc5c4c3=O)CC2)c1 | inactive |
| CC(C)c1ccc(NS(=O)(=O)c2ccc3[nH]cc(C(=O)NC4CCCC4)c(=O)c3c2)cc1 | 79.4 µM (active) |
| CCCCCC(=O)Nc1ccc(S(=O)(=O)Nc2ccc(Cl)nn2)cc1 | inactive |
| C=CC1=C(C(=O)O)N2C(=O)[C@@H](NC(=O)/C(=N\OCC(=O)O)c3csc(N)n3)[C@H]2SC1 | 50.1 µM (active) |
| Cc1cc(/C=C2/SC(=O)N(CC(=O)OC(C)C)C2=O)c(C)n1C | inactive |

| SMILES | Potency |
| --- | --- |
| CCOc1c(CNCc2ccc(C(=O)O)cc2)cccc1OC | inactive |
| CC(C)C(=O)Nc1c2c(nn1-c1ccccc1)CSC2 | inactive |
| Cc1ccsc1-c1cc(C(=O)O)c2c(ccc3ccccc32)n1 | inactive |
| O=C(Nc1ccc(-c2ccc3nncn3n2)cc1)C1CCCCC1 | inactive |
| O=C1CCCC(O)=C1N=Nc1ccc2ncsc2c1 | 39.8 µM (active) |
| c1ccc(Cn2nnc3c(N4CCCCC4)ncnc32)cc1 | inactive |
| CCOc1ccc(CNC(=O)C2CCCN(S(=O)(=O)N(CC)c3ccc(OCC)cc3)C2)cc1 (stereo not given) | inactive |
| CN(N=O)c1ccc(C=C2c3ccccc3-c3ccccc32)cc1 | inactive |
| CC1(C)CC(=O)C(N=Nc2ccc(S(=O)(=O)N3CCCCCC3)cc2)=C(O)C1 | inactive |
| O=C(O)c1ccc2c(=O)n3c(nc2c1)/C(=C/c1ccc(Cl)c([N+](=O)[O-])c1)CC3 | inactive |
| COc1cc2nc(Cl)nc(NC3CC3)c2cc1OC | inactive |
| CN(C(=N)N)c1ccc(/C=C2\C=Cc3ccccc32)cc1 | inactive |
| COc1cccc(NC(=O)c2ccc3nc(CCc4ccccc4)oc3c2)c1 | inactive |
| O=C(COC(=O)c1cccnc1Cl)NC(=O)NC1CCCCC1 | inactive |
| NC(=O)Nc1ccc(/C=C/c2ccnc3ccccc23)cc1 | inactive |
| CC(CNC(=O)c1ccc(N)cc1)NC(=O)c1ccc(N)cc1 (stereo not given) | inactive |
| CN(CCOc1ccccc1)C(=O)c1cc(-c2ccco2)nc2ccccc12 | 22.4 µM (active) |
| O=C(CSc1nc2ccccc2c(=O)[nH]1)Nc1nc(-c2ccc(Br)cc2)cs1 | 6.31 µM (active) |
| CCNC(=O)CC1C(=O)N(c2ccc(F)cc2)C(=O)N1Cc1ccc(C)cc1 (stereo not given) | inactive |
| Cc1cccc(-n2c(SCC(N)=O)nc3c(oc4ccccc43)c2=O)c1 | inactive |
